Test results taken from PubChem BioAssay AID623868 (Vanderbilt High Throughput Screening Facility, 2012).
About 760 (36%) of roughly 2,100 compounds were called active. These entries were drawn from the full list. Values without a mark were called inactive.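 The calls were made as follows: active = thallium-flux fluorescence traces judged by eye to show enhanced or reduced glutamate response, manual score 1 or -1, so both directions (some results past the limit were not filed as active); inactive = the rest, including fluorescent or raised-baseline compounds.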

test: non-GIRK thallium flux modulation in mGlu8 cells, confirmation, counter-screen for GIRK activator project, cell-based, HEK-293 rmGlu8, no GIRK (AID 623868); settings: thallium flux fluorescence, at 10 µM, actives lie on both sides, codes: 1 enhancer, -1 blocker, 0 none, thallium stimulus containing EC20 glutamate;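 also: extra codes mark interference with 3 for fluorescent and 4 for baseline rise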

SMILES | manual score
O=C1CCC(/C=C/c2ccccc2)=NN1Cc1ccc(Cl)c(Cl)c1 | 0
CC(C)c1nc(N2CCOCC2)c(C#N)c2c1CCCC2 | 0
Cc1[nH]n2c(=O)cc(C(C)(C)C)nc2c1-c1ccccc1 | 1 (active)
CC(C)C(=O)OCC(=O)Nc1ccc(N=Nc2ccccc2)cc1 | 0
CCOc1ccc2nc(NC(=O)C(CC)Sc3nc(C)cc(=O)[nH]3)sc2c1 (configuration not stated) | -1 (active)
O=C(NC(=S)N1CCN(c2ccc(F)cc2)CC1)C12CC3CC(CC(C3)C1)C2 | 1 (active)
Cc1ccccc1C(=O)NNC(=S)NC(=O)COc1ccccc1 | 1 (active)
CN(C)CCNc1nc2c(c(=O)[nH]c(=O)n2C)n1CCCc1ccccc1 | 0
O=c1c2cc(Cl)ccc2[nH]c(=S)n1Cc1ccco1 | 1 (active)
O=C(Nc1nc(-c2cc3ccccc3oc2=O)cs1)c1ccc(Br)o1 | 0
N#Cc1nc(COc2ccccc2)oc1N1CCN(c2cccc(Cl)c2)CC1 | 0
CC(C)NC(=O)/C(=C/c1ccco1)c1ccccc1 | 0
O=c1sc(N2CCN(c3ccccc3F)CC2)nc2ccsc12 | 0
CC(C)(C)c1ccc(-c2n[nH]c(=S)n2C2CCCC2)cc1 | 1 (active)
CCCCNc1c2c3c(cccc3n(C)c1=O)C(=O)c1ccccc1-2 | 3
O=C(NNC(=O)c1sccc1-n1cccc1)c1ccc(Cl)cc1 | 1 (active)
CCOC(=O)C1=C(C)NC2=C(C(=O)CC(c3ccc(OC)c(OC)c3)C2)C1c1ccc(C)o1 (configuration not stated) | 0
Cc1sc2c(c1C)CN(C1CC(C)(C)NC(C)(C)C1)CN2C(=O)c1ccco1 | 0
O=C1c2cccc3c(O)ccc(c23)C(=O)N1Cc1ccccc1 | 3
CCOc1ccc(N2C(=O)CC(SC(=NC)Nc3ccc(F)cc3)C2=O)cc1 (configuration not stated) | 0
CCCN(CCC)CC(O)Cn1cc(/C=C/C(=O)c2cccs2)c2ccccc21 (configuration not stated) | 3
O=C(CSc1nc(-c2ccc(F)cc2)cs1)N1CCOCC1 | 0
Cc1cccc(C)c1NC1=NC(=S)N(c2ccc(N(C)C)cc2)C1(C)C | 1 (active)
COc1ccc(-c2nn(-c3ccccc3)cc2/C=N/n2cnnc2)cc1OC | 0

SMILES | manual score
O=C(COc1ccccc1Cl)NC(=S)N1CCc2ccccc21 | 1 (active)
CCC(=O)Nc1nc2ccc3nc(C)sc3c2s1 | 0
CCc1ccccc1N(C)C(=O)CCc1nc(-c2ccc(C)cc2)no1 | 0
Cc1ccccc1N=Nc1ccc(O)c2ncccc12 | 1 (active)
CC(C)C1Cc2c(sc3c2c(=O)n(Cc2ccccc2)c2nncn32)CO1 (configuration not stated) | -0.5
O=C(NC(=S)N1CCN(Cc2ccccc2)CC1)c1ccccc1 | 1 (active)
Fc1ccc2nc(-c3ccccc3)nc(SCc3nnc(-c4ccccc4)o3)c2c1 | 1 (active)
CCc1ccc(C2=NN(c3ccc(S(N)(=O)=O)cc3)C(c3ccc(F)cc3)C2)cc1 (configuration not stated) | 0
COC(=O)c1cc(NC(=O)c2ccoc2C)cc(C(=O)OC)c1 | 0
Cc1ccc(-c2nnc(SCC(=O)Nc3ccc4c(c3)OCCO4)n2N)cc1 | 0
CCN(CC)c1ccc2cc(C(=O)NNC(=O)c3ccc(S(=O)(=O)N4CCCCC4)cc3)c(=O)oc2c1 | 0
CN(C(=O)c1cccnc1)c1nnc(-c2cnccn2)s1 | 0
Cc1sc2nc(CN3CCCC3)nc(N3CCN(S(=O)(=O)c4cccs4)CC3)c2c1C | 0
Cc1cc(N2C(=O)C(O)=C(C(=O)c3ccc(C)o3)C2c2cccs2)no1 (configuration not stated) | -1 (active)
CCC(=O)Oc1oc(-c2ccccc2)nc1C=Nc1ccccc1OC | -1 (active)
CON(c1nc(Cl)nc(N(C)C)n1)S(=O)(=O)c1ccccc1Cl | 0
N#CC1=C(N)SC(N)=C(C#N)C1c1c(Cl)cccc1Cl | -1 (active)
CCN(C#N)c1nc(NC(C)C)nc(NC(C)C)n1 | 0
CCNC(=S)NNC(=O)c1cccn(Cc2ccc(Cl)cc2)c1=O | 0
COc1ccc2c(-c3ccccc3)cc(SCC(=O)N(C)C3CCS(=O)(=O)C3)nc2c1 (configuration not stated) | 1 (active)
Oc1[nH]c2c(Cl)cc(Cl)cc2c1N=NC(=S)NCC1CCCO1 (configuration not stated) | 1 (active)
COc1ccccc1NC(=O)C(=O)NNC(=O)c1ccco1 | 1 (active)
S=c1[nH]nc(-c2ccccn2)n1/N=C/c1ccc(Br)s1 | 1 (active)
C/C(=N\NC(=O)c1csc(C)c1C)c1ccc(Cl)s1 | 1 (active)

SMILES | manual score
O=C(CCCc1nc(-c2ccc(Cl)cc2)no1)Nc1cccnc1 | 0
COC(=O)c1ccc(NS(=O)(=O)c2ccc(SC)cc2)cc1 | 0
C=CCn1c(SCC(=O)Nc2sc(C)c(C)c2C(=O)OCC)nnc1-c1sc(N)nc1C | -1 (active)
O=C(CSc1nnnn1-c1ccc(O)cc1)Nc1cccc(S(=O)(=O)N2CCCC2)c1 | 0
COC(=O)c1ccc(CSc2nnc(Nc3ccccc3OC)s2)o1 | 0
O=C(N/N=C/c1ccccn1)c1ccc(Br)cc1 | 1 (active)
O=C(COc1ccc(Br)cc1Cl)NC(=S)N1CCc2ccccc21 | 0
C=CCN1CCN(C(c2ccc(Cl)cc2)c2nnnn2CCc2ccc(OC)c(OC)c2)CC1 (configuration not stated) | 0.5
CCn1nc(C(=O)OCC(=O)N2CCc3ccccc32)c2ccccc2c1=O | -1 (active)
COc1ccc(C(=O)C2C(c3ccc(-c4ccccc4[N+](=O)[O-])o3)NC(=O)NC2(O)C(F)(F)F)cc1 (configuration not stated) | 0.5
Cc1c(C(=O)O)sc2nc3n(c(=O)c12)CCC(C)CC3 (configuration not stated) | 0
O=C(CCCCn1c(=O)c2ccccc2n(CC(=O)NC2CCCC2)c1=O)NCc1ccco1 | 0
COc1ccc(CC(=O)Nc2cc(=O)n(C)c(=O)n2C)cc1 | 0
O=C(COc1ccc2ccccc2c1CN1CCOCC1)N1CCc2ccccc21 | 0
C=CCn1c(=S)[nH]c2nc3c(cc2c1=O)CCCC3 | 1 (active)
CC(NC(=O)C1CC=CCC1C(=O)O)C1CC2CCC1C2 (configuration not stated) | 0
CC1=C(C(=O)OCC2CCCO2)C(c2ccc(C)o2)C2=C(CC(c3ccc(F)cc3)CC2=O)N1 (configuration not stated) | -1 (active)
CCOC(=O)/C(=C/C=C1\Sc2ccccc2N1CC)C(C)=O | 3
Cc1ccc2c(c1)N(CC(=O)N(Cc1ccccn1)Cc1ccco1)C(=O)C(C(C)C)O2 (configuration not stated) | 0
COc1ccc(CNc2nc(-c3cccnc3)nn2C(=O)c2ccco2)cc1 | -1 (active)
CN(C)S(=O)(=O)N(CC(=O)Nc1ccc2ccccc2c1)c1ccccc1 | 0
CCOC(=O)Cc1csc(NC(=O)Nc2ccccc2)n1 | 0
COC(=O)C(C)N(C(=O)c1cccc2ccccc12)c1c(C)cccc1C (configuration not stated) | -1 (active)
CC1(C)CC2CC(C)(CN2C(=S)NC(=O)c2ccccc2Cl)C1 (configuration not stated) | 1 (active)
